Assay results: article PMC7862700, “An all-to-all approach to the identification of sequence-specific readers for epigenetic DNA modifications on cytosine”

Columns and labels:
Experiment in all cases: DAPPL (digital affinity profiling via proximity ligation, sequencing); 10 mM Tris-HCl pH 7.5, 50 mM NaCl, 1 mM DTT, 4% glycerol, room temperature, 30 min; GST-TFs on glutathione beads, 16-mer random dsDNA library, 0.1% formaldehyde crosslink after washing; high values mean tight binding
FLI1 = target: T1, FLI1 (Homo sapiens, UniProt Q01543 1-452); conditions: protein: recombinant; tags: N-terminal GST; dsDNA, one strand shown
T1 sequence: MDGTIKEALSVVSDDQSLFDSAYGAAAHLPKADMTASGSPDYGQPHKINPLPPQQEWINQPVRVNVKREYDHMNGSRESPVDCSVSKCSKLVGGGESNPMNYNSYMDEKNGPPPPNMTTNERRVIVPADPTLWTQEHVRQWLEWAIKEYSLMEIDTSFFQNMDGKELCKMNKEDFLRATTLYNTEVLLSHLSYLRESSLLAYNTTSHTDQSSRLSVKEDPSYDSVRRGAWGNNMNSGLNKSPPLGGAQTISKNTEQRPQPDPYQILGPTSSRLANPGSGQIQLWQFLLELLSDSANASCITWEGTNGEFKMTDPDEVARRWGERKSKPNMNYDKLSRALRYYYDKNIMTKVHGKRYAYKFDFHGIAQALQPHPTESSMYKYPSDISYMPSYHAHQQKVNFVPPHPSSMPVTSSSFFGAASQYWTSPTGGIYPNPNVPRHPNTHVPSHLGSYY
In short: (§1)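 Sequencing on an Illumina NextSeq500 followed washing, crosslinking with 0.1% formaldehyde, proximity ligation (BsaI/T4 ligase, 1 h, 37 °C) and PCR amplification of pools that had been incubated for 30 min at room temperature with 200 nmole of a random double-stranded 16-mer DNA library in Tris/NaCl/DTT/glycerol buffer. Each pool held DNA-barcoded human transcription factors, expressed in yeast as GST fusions and captured on glutathione beads, plus a tag-only sample. Binding signal is a hexamer's read frequency for a factor divided by its frequency in the tag-only sample.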

ELK1 = target: T2, ELK1 (Homo sapiens, UniProt P19419 1-428); conditions: protein: recombinant; tags: N-terminal GST; dsDNA, one strand shown
T2 sequence: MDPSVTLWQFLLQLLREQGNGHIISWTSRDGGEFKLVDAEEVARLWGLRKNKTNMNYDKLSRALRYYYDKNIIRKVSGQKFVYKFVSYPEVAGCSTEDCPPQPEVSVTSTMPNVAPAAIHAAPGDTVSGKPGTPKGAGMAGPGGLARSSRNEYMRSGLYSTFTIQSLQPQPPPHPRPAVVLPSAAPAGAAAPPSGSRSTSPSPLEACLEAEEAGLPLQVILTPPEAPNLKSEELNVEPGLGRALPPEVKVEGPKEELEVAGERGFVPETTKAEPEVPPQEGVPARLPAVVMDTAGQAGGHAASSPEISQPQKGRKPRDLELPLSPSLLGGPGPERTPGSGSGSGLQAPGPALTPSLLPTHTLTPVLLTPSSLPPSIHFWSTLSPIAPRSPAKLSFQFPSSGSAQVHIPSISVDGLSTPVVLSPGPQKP
In short: as §1

GABPA = target: T3, GABPA (Homo sapiens, UniProt Q06546 1-454); conditions: protein: recombinant; tags: N-terminal GST; dsDNA, one strand shown
T3 sequence: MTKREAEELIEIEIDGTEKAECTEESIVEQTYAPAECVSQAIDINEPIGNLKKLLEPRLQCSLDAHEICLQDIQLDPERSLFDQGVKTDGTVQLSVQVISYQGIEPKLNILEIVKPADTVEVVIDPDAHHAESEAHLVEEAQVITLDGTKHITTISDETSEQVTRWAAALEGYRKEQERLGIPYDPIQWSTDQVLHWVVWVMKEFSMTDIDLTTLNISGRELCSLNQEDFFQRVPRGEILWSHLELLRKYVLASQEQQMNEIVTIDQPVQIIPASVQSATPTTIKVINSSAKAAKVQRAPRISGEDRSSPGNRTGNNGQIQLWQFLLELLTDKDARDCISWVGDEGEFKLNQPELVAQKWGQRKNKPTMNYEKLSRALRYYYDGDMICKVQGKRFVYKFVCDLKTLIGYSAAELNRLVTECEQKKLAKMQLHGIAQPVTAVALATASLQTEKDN
In short: as §1

ERG = target: T4, ERG (Homo sapiens, UniProt P11308 1-479); conditions: protein: recombinant; tags: N-terminal GST; dsDNA, one strand shown
T4 sequence: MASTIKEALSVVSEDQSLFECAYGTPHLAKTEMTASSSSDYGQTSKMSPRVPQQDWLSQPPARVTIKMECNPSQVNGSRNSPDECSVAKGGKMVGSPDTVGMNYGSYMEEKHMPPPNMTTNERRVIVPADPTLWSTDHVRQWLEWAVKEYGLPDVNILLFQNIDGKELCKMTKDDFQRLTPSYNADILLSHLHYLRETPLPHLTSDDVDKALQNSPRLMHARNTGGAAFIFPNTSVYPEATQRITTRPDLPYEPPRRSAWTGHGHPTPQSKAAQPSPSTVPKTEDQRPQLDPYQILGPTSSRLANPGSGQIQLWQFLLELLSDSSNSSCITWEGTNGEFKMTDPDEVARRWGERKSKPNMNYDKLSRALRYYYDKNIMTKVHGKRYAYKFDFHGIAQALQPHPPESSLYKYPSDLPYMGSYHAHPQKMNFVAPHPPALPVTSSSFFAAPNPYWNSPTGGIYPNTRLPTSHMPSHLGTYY
In short: as §1

ELF1 = ELF1 (Homo sapiens, UniProt P32519 1-619); conditions: protein: recombinant; tags: N-terminal GST; dsDNA, one strand shown
Sequence of ELF1 (P32519 whole entry): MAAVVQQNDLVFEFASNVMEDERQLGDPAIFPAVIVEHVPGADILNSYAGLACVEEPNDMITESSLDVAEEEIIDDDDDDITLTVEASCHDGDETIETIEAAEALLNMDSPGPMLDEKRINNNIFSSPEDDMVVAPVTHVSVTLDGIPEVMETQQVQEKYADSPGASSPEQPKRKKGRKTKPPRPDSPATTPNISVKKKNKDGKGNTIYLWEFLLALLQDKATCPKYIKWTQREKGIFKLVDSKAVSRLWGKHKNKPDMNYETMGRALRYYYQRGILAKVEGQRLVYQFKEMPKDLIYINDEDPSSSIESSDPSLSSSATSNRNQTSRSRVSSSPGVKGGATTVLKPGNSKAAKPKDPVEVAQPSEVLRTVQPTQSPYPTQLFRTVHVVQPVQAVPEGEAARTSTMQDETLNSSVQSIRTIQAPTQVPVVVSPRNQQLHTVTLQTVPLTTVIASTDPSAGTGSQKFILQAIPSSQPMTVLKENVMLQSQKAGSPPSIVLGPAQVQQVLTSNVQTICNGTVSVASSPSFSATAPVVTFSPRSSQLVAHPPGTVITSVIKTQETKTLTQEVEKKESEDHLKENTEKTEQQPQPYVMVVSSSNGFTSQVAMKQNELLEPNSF
In short: as §1

EHF = target: T5, EHF (Homo sapiens, UniProt Q9NZC4 1-300); conditions: protein: recombinant; tags: N-terminal GST; dsDNA, one strand shown
T5 sequence: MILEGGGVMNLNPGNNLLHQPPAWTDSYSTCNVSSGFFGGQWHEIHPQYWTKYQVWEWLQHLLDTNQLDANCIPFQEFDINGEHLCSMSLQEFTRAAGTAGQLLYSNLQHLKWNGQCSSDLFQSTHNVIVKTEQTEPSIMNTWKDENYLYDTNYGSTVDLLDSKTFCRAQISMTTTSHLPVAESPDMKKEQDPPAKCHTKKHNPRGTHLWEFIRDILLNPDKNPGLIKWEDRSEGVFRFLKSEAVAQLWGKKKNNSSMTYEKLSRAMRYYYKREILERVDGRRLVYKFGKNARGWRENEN
In short: as §1

SPI1 = SPI1 (Homo sapiens, UniProt P17947 1-270); conditions: protein: recombinant; tags: N-terminal GST; dsDNA, one strand shown
In short: as §1

SPIB = SPIB (Homo sapiens, UniProt Q01892 1-262); conditions: protein: recombinant; tags: N-terminal GST; dsDNA, one strand shown
Sequence of SPIB (Q01892 whole entry): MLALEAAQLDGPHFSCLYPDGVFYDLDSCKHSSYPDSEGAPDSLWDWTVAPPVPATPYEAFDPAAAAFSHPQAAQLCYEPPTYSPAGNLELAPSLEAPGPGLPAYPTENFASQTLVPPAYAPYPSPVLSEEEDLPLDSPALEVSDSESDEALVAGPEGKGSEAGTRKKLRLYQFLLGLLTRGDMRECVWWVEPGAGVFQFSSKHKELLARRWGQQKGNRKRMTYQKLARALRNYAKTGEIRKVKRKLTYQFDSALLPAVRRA
In short: as §1

ELK3 = target: T6, ELK3 (Homo sapiens, UniProt P41970 1-407); conditions: protein: recombinant; tags: N-terminal GST; dsDNA, one strand shown
T6 sequence: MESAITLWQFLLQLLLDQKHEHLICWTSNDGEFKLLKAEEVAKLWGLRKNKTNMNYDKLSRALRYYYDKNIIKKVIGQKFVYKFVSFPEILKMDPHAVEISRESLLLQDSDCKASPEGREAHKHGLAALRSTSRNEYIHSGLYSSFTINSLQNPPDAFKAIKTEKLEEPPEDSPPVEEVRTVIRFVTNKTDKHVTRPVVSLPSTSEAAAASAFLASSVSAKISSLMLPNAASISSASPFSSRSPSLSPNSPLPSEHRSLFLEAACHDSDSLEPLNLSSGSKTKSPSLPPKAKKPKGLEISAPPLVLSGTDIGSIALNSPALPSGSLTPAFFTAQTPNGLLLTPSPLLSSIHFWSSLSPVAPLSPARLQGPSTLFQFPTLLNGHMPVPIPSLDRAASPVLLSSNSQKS
In short: as §1

FEV = target: T7, FEV (Homo sapiens, UniProt Q99581 1-238); conditions: protein: recombinant; tags: N-terminal GST; dsDNA, one strand shown
T7 sequence: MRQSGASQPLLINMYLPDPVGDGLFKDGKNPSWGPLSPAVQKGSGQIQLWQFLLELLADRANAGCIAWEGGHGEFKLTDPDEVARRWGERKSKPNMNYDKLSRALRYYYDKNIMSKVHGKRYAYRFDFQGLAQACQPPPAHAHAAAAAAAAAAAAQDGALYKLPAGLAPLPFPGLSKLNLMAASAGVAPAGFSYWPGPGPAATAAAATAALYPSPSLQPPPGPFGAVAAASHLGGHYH
In short: as §1

ETV5 = ETV5 (Homo sapiens, UniProt P41161 1-510); conditions: protein: recombinant; tags: N-terminal GST; dsDNA, one strand shown
Sequence of ETV5 (P41161 whole entry): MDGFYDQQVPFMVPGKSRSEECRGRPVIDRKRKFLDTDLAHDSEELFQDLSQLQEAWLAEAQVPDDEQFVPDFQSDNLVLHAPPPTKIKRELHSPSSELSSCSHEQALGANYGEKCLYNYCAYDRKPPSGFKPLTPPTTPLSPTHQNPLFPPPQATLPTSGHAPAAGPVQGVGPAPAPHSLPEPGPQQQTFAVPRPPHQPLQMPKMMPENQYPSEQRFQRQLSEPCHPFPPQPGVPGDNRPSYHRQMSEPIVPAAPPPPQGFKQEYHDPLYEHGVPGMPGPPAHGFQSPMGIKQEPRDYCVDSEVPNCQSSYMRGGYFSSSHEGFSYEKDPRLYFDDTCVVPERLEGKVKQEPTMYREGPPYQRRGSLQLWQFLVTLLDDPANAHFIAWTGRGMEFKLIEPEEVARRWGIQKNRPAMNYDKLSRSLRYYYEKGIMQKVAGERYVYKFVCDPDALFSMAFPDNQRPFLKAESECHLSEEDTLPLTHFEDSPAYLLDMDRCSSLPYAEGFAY
In short: as §1

HSF1 = HSF1 (Homo sapiens, UniProt Q00613 1-529); conditions: protein: recombinant; tags: N-terminal GST; chain copies: 3; dsDNA, one strand shown
Sequence of HSF1 (Q00613 whole entry): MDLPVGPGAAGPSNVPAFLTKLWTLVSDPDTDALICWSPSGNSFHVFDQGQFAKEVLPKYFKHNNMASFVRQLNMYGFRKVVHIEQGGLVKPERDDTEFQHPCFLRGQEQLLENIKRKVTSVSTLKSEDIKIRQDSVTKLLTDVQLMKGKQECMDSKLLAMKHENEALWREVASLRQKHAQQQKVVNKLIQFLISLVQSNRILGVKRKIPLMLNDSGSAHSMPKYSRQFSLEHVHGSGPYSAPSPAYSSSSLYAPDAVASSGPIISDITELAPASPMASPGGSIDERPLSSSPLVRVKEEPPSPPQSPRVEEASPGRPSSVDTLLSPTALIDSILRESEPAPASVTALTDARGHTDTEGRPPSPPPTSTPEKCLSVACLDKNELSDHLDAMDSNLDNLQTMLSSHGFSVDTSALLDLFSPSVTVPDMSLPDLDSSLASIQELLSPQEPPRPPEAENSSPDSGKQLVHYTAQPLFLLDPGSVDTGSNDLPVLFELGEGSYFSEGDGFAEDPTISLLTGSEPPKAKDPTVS
In short: as §1

SPIC = target: T8, SPIC (Homo sapiens, UniProt Q8N5J4 1-248); conditions: protein: recombinant; tags: N-terminal GST; dsDNA, one strand shown
T8 sequence: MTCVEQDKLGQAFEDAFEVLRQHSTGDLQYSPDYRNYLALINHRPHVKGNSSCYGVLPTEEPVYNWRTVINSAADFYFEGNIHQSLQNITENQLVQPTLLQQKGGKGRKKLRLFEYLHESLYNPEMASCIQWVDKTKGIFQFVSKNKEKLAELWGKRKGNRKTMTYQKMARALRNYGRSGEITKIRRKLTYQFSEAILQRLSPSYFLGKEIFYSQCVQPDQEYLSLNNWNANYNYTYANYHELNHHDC
In short: as §1

ELF4 = ELF4 (Homo sapiens, UniProt Q99607 1-663); conditions: protein: recombinant; tags: N-terminal GST; dsDNA, one strand shown
Sequence of ELF4 (Q99607 whole entry): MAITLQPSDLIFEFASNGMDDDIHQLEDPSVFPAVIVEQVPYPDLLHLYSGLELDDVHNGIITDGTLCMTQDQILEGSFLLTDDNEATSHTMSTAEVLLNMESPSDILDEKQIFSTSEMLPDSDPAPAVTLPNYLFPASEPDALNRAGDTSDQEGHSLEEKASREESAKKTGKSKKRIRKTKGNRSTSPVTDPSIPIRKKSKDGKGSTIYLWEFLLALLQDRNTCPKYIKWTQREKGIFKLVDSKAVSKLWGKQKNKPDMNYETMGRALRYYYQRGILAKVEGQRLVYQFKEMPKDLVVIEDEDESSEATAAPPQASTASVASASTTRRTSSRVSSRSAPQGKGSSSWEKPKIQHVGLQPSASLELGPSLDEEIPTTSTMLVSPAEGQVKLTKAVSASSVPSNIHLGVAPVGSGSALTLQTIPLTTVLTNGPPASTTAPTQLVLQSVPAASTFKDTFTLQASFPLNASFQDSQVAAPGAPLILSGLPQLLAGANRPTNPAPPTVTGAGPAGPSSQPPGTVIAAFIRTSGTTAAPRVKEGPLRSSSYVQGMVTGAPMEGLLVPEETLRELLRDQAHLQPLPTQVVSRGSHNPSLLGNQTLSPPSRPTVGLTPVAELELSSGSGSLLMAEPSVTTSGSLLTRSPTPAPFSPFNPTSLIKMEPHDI
In short: as §1

ELK4 = target: T9, ELK4 (Homo sapiens, UniProt P28324-2 1-405); conditions: protein: recombinant; tags: N-terminal GST; dsDNA, one strand shown
T9 sequence: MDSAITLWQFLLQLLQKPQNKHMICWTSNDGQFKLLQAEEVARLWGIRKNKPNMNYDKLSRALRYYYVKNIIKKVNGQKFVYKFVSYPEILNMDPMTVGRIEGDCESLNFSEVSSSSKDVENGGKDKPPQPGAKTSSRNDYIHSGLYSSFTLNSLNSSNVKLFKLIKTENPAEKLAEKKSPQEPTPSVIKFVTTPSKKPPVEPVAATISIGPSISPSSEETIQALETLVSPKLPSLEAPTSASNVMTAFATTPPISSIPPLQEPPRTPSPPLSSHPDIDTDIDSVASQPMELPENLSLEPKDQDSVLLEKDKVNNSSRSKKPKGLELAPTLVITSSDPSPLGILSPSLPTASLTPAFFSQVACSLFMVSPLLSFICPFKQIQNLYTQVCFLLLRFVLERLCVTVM
In short: as §1

ETV2 = target: T10, ETV2 (Homo sapiens, UniProt O00321 1-342); conditions: protein: recombinant; tags: N-terminal GST; dsDNA, one strand shown
T10 sequence: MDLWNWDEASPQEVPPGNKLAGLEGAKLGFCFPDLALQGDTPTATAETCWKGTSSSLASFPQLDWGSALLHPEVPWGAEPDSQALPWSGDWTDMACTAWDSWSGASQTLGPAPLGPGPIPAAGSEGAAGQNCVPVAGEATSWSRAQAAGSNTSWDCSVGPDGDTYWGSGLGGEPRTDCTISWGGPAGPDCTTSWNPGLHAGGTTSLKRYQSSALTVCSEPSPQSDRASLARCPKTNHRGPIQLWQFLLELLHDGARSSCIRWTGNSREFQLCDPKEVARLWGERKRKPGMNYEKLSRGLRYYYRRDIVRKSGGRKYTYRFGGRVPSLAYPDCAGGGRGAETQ
In short: as §1

ELF3 = target: T11, ELF3 (Homo sapiens, UniProt P78545 1-371); conditions: protein: recombinant; tags: N-terminal GST; dsDNA, one strand shown
T11 sequence: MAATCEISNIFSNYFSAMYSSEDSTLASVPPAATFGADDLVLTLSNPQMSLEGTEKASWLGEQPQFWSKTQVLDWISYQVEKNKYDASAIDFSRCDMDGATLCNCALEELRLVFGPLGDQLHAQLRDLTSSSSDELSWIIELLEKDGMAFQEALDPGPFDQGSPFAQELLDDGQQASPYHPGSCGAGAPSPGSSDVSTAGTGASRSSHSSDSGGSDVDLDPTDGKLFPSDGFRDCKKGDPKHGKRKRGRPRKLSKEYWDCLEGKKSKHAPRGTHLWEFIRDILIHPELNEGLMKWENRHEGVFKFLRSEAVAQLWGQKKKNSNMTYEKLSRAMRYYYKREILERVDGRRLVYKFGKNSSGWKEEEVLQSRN
In short: as §1

CRX = CRX (Homo sapiens, UniProt O43186 1-299); conditions: protein: recombinant; tags: N-terminal GST; dsDNA, one strand shown
Sequence of CRX (O43186 whole entry): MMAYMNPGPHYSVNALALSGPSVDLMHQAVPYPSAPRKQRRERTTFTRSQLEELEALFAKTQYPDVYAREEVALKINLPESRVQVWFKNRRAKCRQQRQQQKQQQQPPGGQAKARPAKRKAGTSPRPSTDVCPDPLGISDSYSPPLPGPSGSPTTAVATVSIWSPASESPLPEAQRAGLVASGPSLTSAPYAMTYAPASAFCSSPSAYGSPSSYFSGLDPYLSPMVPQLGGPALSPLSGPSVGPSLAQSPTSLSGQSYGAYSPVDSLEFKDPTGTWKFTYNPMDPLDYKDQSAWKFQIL
In short: as §1

ETV1 = ETV1 (Homo sapiens, UniProt P50549 1-477); conditions: protein: recombinant; tags: N-terminal GST; dsDNA, one strand shown
Sequence of ETV1 (P50549 whole entry): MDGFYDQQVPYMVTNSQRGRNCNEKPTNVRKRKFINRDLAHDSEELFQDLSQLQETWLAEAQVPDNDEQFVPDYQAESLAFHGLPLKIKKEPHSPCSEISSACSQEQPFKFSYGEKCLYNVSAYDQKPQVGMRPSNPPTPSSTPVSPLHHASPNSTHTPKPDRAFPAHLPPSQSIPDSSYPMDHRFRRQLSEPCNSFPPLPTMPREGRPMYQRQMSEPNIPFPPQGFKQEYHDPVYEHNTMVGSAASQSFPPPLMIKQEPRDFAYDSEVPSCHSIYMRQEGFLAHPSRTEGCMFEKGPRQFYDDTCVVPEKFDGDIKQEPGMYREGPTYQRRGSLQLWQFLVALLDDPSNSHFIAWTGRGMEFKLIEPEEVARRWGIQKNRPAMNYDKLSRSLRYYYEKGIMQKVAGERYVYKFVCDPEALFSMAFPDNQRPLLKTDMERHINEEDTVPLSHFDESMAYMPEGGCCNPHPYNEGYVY
In short: as §1

For TAACAT, the binding signal (FLI1) was 1.41 fold enrichment (6-mer frequency, TF over GST control), the binding signal (ELK1) was 1.26 fold enrichment (6-mer frequency, TF over GST control) and the binding signal (GABPA) was 1.3 fold enrichment (6-mer frequency, TF over GST control). The binding signal (ERG) was 1.36 fold enrichment (6-mer frequency, TF over GST control), the binding signal (ELF1) was 1.35 fold enrichment (6-mer frequency, TF over GST control) and the binding signal (EHF) was 1.28 fold enrichment (6-mer frequency, TF over GST control). For the same sequence, the binding signal (SPI1) was 1.32 fold enrichment (6-mer frequency, TF over GST control), the binding signal (SPIB) was 1.27 fold enrichment (6-mer frequency, TF over GST control) and the binding signal (ELK3) was 1.28 fold enrichment (6-mer frequency, TF over GST control). The binding signal (FEV) was 1.32 fold enrichment (6-mer frequency, TF over GST control), the binding signal (ETV5) was 1.36 fold enrichment (6-mer frequency, TF over GST control) and the binding signal (HSF1) was 1.29 fold enrichment (6-mer frequency, TF over GST control). The binding signal (SPIC) was 1.46 fold enrichment (6-mer frequency, TF over GST control), the binding signal (ELF4) was 1.37 fold enrichment (6-mer frequency, TF over GST control) and the binding signal (ELK4) was 1.29 fold enrichment (6-mer frequency, TF over GST control). For the same sequence, the binding signal (ETV2) was 1.39 fold enrichment (6-mer frequency, TF over GST control), the binding signal (ELF3) was 1.5 fold enrichment (6-mer frequency, TF over GST control) and the binding signal (CRX) was 1.57 fold enrichment (6-mer frequency, TF over GST control). The binding signal (ETV1) was 1.37 fold enrichment (6-mer frequency, TF over GST control).
